Measurements published in PubChem BioAssay AID2241 (Broad Institute, 2010).
The whole screen tested about 21,000 compounds, of which about 110 (0.52%) were called active.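 Rule for the calls: active = most replicate scores above 10, or exactly half above 10 with mean activity above 10; inconclusive = mean activity below 10 while half the replicates exceed 10; inactive = most replicate scores below 10.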 Only a selection was taken, and actives are over-represented in it overall.

Assay: caspase activation in A1-primed MEFs – cell-based, CaspaseGlo luminescence, A1 inhibitor project, primary screen (AID 2241);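 note: effector caspase 3 and 7 activity cleaving a DEVD luciferin substrate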
Conditions: MEF A1-2A-BIM cells, caspase-Glo luminescence, 3 h; stronger effect = higher value; percent of clofoctol signal, DMSO as zero; concentration not given here

Caspase activation, inactive:
O=C(Cc1ccccc1)N1CCCc2ccccc21 1.12%
CC1=C(Cc2ccc(OC(=O)c3ccccc3)cc2)C(=O)C(C(C)C)CC1 (stereo not given) 0.579%
O=C(COc1ccccc1)NCCc1nc2ccccc2n1Cc1ccccc1 0.301%
Cc1cccc(N2CCN(C(=O)CCn3c(=S)[nH]c4cc5c(cc4c3=O)OCO5)CC2)c1C -1.1%
O=C1CCCCC1C(=O)c1ccccc1 (stereo not given) -0.0515%
Cc1ccc(Nc2nc(C)cc(C)c2C(N)=O)cc1 0.407%
CCOC(=O)c1cc(-c2ccccc2)n(-c2ccccc2C)n1 -0.391%
CC(=O)Oc1ccc(C2OCC3C(C)C=C(C)C2C3C)cc1 (stereo not given) 0.946%
CC(=O)N1N=C(c2ccccc2)OC1c1cccnc1 (stereo not given) -0.213%
COc1ccccc1C(=O)N/C(=C\c1ccccc1)C(=O)N1CCOCC1 -0.546%
O=C(NCc1ccc2c(c1)OCO2)C12CC3CC(CC(C3)C1)C2 0.545%
COc1ccc(NC(=O)N(C)C[C@H]2Oc3ccc(NS(=O)(=O)c4ccc(F)cc4)cc3C(=O)N([C@@H](C)CO)C[C@@H]2C)cc1 -0.29%
O=C1CC(c2ccccc2)C(=O)N1c1ccc(F)cc1 (stereo not given) 0.129%
O=C(NCN1CCCCC1)C12CC3CC(CC(C3)C1)C2 0.282%
Cc1cc(-c2cccs2)c2c(N)c(C(=O)c3ccccc3)sc2n1 1.1%
O=C(Nc1nccs1)C1CCCN(C(=O)c2cnn(-c3ccccc3)c2-n2cccc2)C1 (stereo not given) 0.381%
COc1ccc(S(=O)(=O)Nc2ccc3c(c2)C(=O)N([C@@H](C)CO)C[C@H](C)[C@H](CN(C)Cc2ccc(C(=O)O)cc2)O3)cc1 0.618%
CCOC(=O)c1cc(CC)sc1/N=C/C1C(=O)c2ccccc2C1=O 0.959%
C[C@@H]1CN([C@H](C)CO)C(=O)c2cc(NC(=O)Cc3cn(C)c4ccccc34)ccc2O[C@@H]1CN(C)S(=O)(=O)c1cccs1 -0.00537%
Clc1ccc(N2CCCCCCC2)nn1 0.981%
CN(C)c1ccc(/C=C(\C#N)S(=O)(=O)c2ccccc2)cc1C#N 0.997%
CC(C)NC(=O)N(C)C[C@H]1Oc2ccc(N(C)C)cc2C(=O)N([C@@H](C)CO)C[C@H]1C 0.193%
O=C(COC(=O)c1cc2ccccc2oc1=O)c1ccccc1 -0.224%
CC(=O)N1[C@@H](c2ccc(C)cc2)SC(C)(C)[C@@H]1C(=O)O -0.0443%
C=CCn1cc(C=C2C(=O)N(C)C(=S)N(C)C2=O)c2ccccc21 1.19%
CN(CCOC(=O)C1c2ccccc2Oc2ccccc21)Cc1ccccc1 1.21%
Cc1ccc(S(=O)(=O)Nc2ccc3c(c2)C(=O)N([C@@H](C)CO)C[C@@H](C)[C@@H](CN(C)Cc2ccncc2)O3)cc1 0.309%
O=C(NCc1ccc2c(c1)OCO2)c1sc(=S)n2c1[nH]c(=O)c1ccccc12 -0.669%
Cc1sc2nc3n(c(=O)c2c1C)N=C(c1ccc(F)cc1)CS3 -1.09%
Cc1ccccc1N(C)S(=O)(=O)c1ccc2[nH]cc(C(=O)NCCC(C)C)c(=O)c2c1 0.114%
CC1CCN(S(=O)(=O)c2ccc3nc(-c4ccccn4)cc(C(=O)NC4CCCC4)c3c2)CC1 -1.16%
CC1=CCC(C(=O)O)(C(=O)NCc2ccccc2)C(c2ccc(Br)cc2)C1 (stereo not given) 0.252%
COc1nnc(-c2ccc(C)c(S(=O)(=O)N(C)C)c2)c2ccccc12 0.109%
Cc1noc(C)c1NC(=O)N(C)C[C@H]1Oc2ccc(NS(=O)(=O)c3ccc(F)cc3)cc2C(=O)N([C@@H](C)CO)C[C@H]1C 0.124%
CCSc1ccc2nnc(CCNC(=O)c3ccccc3)n2n1 0.0984%
CCOC(=O)C1CCC(CN(Cc2ccccc2)S(=O)(=O)c2ccc(F)c(C)c2)CC1 (stereo not given) 0.544%
C/C=C(/C)C(=O)O[C@H]1CC(C)(C)C[C@H]2C3=CCC4[C@@]5(C)CC[C@H](O[C@@H]6O[C@H](C(=O)O)[C@@H](O[C@@H]7O[C@H](CO)[C@H](O)[C@H](O)[C@H]7O[C@@H]7O[C@H](CO)[C@@H](O)[C@H](O)[C@H]7O)[C@H](O)[C@H]6O[C@@H]6O[C@@H](C)[C@H](O)[C@@H](O)[C@H]6O)C(C)(C)C5CC[C@@]4(C)[C@]3(C)[C@@H](O)[C@@H](O)[C@@]12CO (stereo not given in full) -2.44%
C[C@@H]1CN([C@@H](C)CO)C(=O)c2cc(NC(=O)c3ccncc3)ccc2O[C@H]1CN(C)S(=O)(=O)c1ccc(Cl)cc1 -0.107%
C[C@H](CO)N1C[C@H](C)[C@H](CN(C)Cc2ccc(-c3ccccc3)cc2)Oc2ccc(NS(=O)(=O)c3ccccc3)cc2C1=O 0.241%
C[C@@H]1CN([C@@H](C)CO)C(=O)c2cc(NC(=O)Cc3ccccc3)ccc2O[C@@H]1CN(C)S(=O)(=O)c1ccccc1 0.193%
Cc1nn(C)cc1C(=O)c1ccccc1 0.635%
CC1CCC(NC(=O)Cn2ncn3c(cc4sccc43)c2=O)CC1 (stereo not given) -0.216%
O=S(=O)(NCc1ccc(-c2cccs2)cc1)c1cccs1 0.285%
COc1cc(C=Nc2ccc(Cl)cc2)ccc1OC(=O)/C=C/c1cccs1 -0.187%
CC(C)(C)c1ccc(/C=C/C(=O)NC2CCS(=O)(=O)C2)cc1 (stereo not given) -0.861%
Cc1ccc(O)c(C(C)(C)C)c1 -0.605%
C[C@H](CO)N1C[C@H](C)[C@H](CN(C)S(=O)(=O)c2cccs2)Oc2ccc(NS(=O)(=O)c3ccccc3)cc2C1=O -0.0772%
O=C(CCn1c(=S)[nH]c2cc3c(cc2c1=O)OCO3)NC1CCCC1 -1.11%
O=C(CC1N=C2c3ccccc3N=C(SCc3ccccc3F)N2C1=O)NC1CCCCC1 (stereo not given) -0.498%
CC1(C)CC(=O)C=C(Nc2ccccc2)C1 0.527%
